In PubChem BioAssay (NCI) one finds growth inhibition data, which are given here for 21 compounds.

Assay [1] can be described thus: NCI Yeast Anticancer Drug Screen. Data for the rad50 strain (AID 155).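 Further: 0% = growth of vehicle-only cultures of the same strain.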 The conditions noted are these: S. cerevisiae rad50 strain growth inhibition; at 50.0 µM; hits give high values. In short, it runs like this: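 DNA repair mutant yeast, compound exposure, growth read-out; inhibition is taken relative to vehicle.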
The nature of assay [2]: NCI Yeast Anticancer Drug Screen. Data for the mec2-1 strain (AID 157). The conditions noted are these: S. cerevisiae mec2-1 strain, at 50.0 µM, hits give high values. Put shortly:
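Cells of the genetically defined mec2-1 yeast strain are incubated with test compound. Inhibition of growth is calculated against vehicle-treated controls.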

The nature of assay [3]: NCI Yeast Anticancer Drug Screen. Data for the sgs1 mgt1 strain (AID 161).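 Further: 0% = growth of cultures given vehicle only.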 The conditions noted are these: S. cerevisiae sgs1 mgt1 strain, at 50.0 µM, hits give high values. Put shortly:
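Inhibition of yeast growth, normalised to vehicle-treated controls, is reported for a strain bearing genetic alterations in DNA damage repair.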

Assay [4] is described as follows: NCI Yeast Anticancer Drug Screen. Data for the cln2 rad14 strain (AID 165).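 Further: 0% = growth equal to vehicle treated cultures.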 The conditions noted are these: S. cerevisiae cln2 rad14 strain, at 50.0 µM, hits give high values. In short, it runs like this: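 The screen exposed genetically defined yeast (cln2 rad14) to test compounds and scored growth inhibition relative to vehicle-treated controls.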
Assay [5] is described as follows: NCI Yeast Anticancer Drug Screen. Data for the bub3 strain (AID 167). The conditions noted are these: S. cerevisiae bub3 mutant strain, at 50.0 µM, hits give high values. Put shortly: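 In this screen, a yeast mutant lacking normal mitotic checkpoint function is challenged with compound. Relative growth versus vehicle gives the inhibition value.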
Assay [6] is described as follows: NCI Yeast Anticancer Drug Screen. Data for the mlh1 rad18 strain (AID 175). The settings on record: S. cerevisiae mlh1 rad18 strain growth inhibition; at 50.0 µM; hits give high values. In short, it runs like this: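 Compound-treated yeast growth, normalised to vehicle controls. Strain bears defined DNA repair mutations.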

This is part of a sample that, as a whole, favours compounds with a hit. Of some 79,000 tested, about 15% had one in any assay. Values without a mark were called inactive. Activity calls are given as the source filed them. No stated cut-off is given here; in the data, active means growth inhibition above about 70%; inactive means the rest.

Regarding `Oc1ccc(Nc2ncnc3nc[nH]c23)cc1CN(CCCl)CCCl`, the growth inhibition in assay [1] was -5.85%; in assay [2], -5.8%; in assay [3], 3.95%; in assay [4] it was -45.4%; in assay [5] it was -15.5%; in assay [6], 3.65%.

For `COP(=S)(c1ccccc1)N(C)C(=O)Oc1cccc(C(C)C)c1` (stereo unspecified), the growth inhibition was 21.2% in assay [1]; 30.7% in assay [2]; 34.2% in assay [3]; 25.8% in assay [4]; 43.8% in assay [5]; 45.7% in assay [6].

Take `O=C(O)c1ccccc1Cl`: the growth inhibition was -8% in assay [1]; -11.5% in assay [2]; 3.75% in assay [3]; 30.9% in assay [4]; 5.2% in assay [5]; 16.4% in assay [6].

As to `CCOC(=O)N[N+]12CCN(CC1)CC2`, the growth inhibition in assay [1] was 0.45%; in assay [2] it was -2.65%; in assay [3] it was 1.95%; in assay [4] it was -12.9%; in assay [5], -1.2%; in assay [6], -11.1%.

For the compound `O=c1[nH]c2ccc([As](O)O)cc2[nH]1`, the growth inhibition is -14.8% in assay [1]; -14.9% in assay [2]; -4.9% in assay [3]; -17.8% in assay [4]; -8.25% in assay [5]; 0.75% in assay [6].

As to `CC1(C)OP(=O)(c2ccccc2)C=C1Br` (stereo unspecified), the growth inhibition in assay [1] is -39.9%; in assay [2] it was -9.4%; in assay [3], -23.4%; in assay [4], -11.8%; in assay [5], -2.75%; in assay [6], -3.7%.

Regarding `O=C(Sc1c[nH]c(=O)[nH]c1=O)c1ccc(N(CCCl)CCCl)cc1`, the growth inhibition was 29.6% in assay [1]; -18.4% in assay [2]; 19.9% in assay [3]; -24.8% in assay [4]; -6.3% in assay [5]; -1.05% in assay [6].

Turning to `CCOP(=O)(OCC)C(O)C(C)C` (stereo unspecified), the growth inhibition in assay [1] was 3.5%; in assay [2], 16.9%; in assay [3], 5.2%; in assay [4], -19.8%; in assay [5], 7.5%; in assay [6], 0.35%.

Regarding `CCCCOP(=O)(O)OCCCC.[V]`, the growth inhibition in assay [1] is -0.55%; in assay [2] it was -1.55%; in assay [3], -1.55%; in assay [4], -17.1%; in assay [5], -10.9%; in assay [6], 0.65%.

For `CCC(C#N)N1CC1` (stereo unspecified), the growth inhibition in assay [1] is -7.05%; in assay [2], 12.7%; in assay [3] it was -6.4%; in assay [4], 18.1%; in assay [5], -4.35%; in assay [6], 6%.

With `CCOP(=O)(OCC)Oc1c(Cl)c(Cl)c(O)c(Cl)c1Cl`, the growth inhibition in assay [1] is -23.1%; in assay [2], -15.7%; in assay [3], 4.2%; in assay [4] it was -17.6%; in assay [5], 6.4%; in assay [6], -8.5%.

For `CCOC(=O)C1=C(C)/C(=C\c2[nH]c(C)c(C(=O)OCC)c2C)N=C1C`, the growth inhibition was 8.95% in assay [1]; 13.7% in assay [2]; 23% in assay [3]; 8.95% in assay [4]; 19.5% in assay [5]; 19.9% in assay [6].

Consider `Cc1ccc2[nH]cc(CCN)c2c1`, for which the growth inhibition was -5.9% in assay [1]; -53.1% in assay [2]; -5.4% in assay [3]; 21.8% in assay [4]; -19.8% in assay [5]; -27.5% in assay [6].

In the case of `[Cl][Hg][c]1ccccc1N=Nc1ccccc1`, the growth inhibition was 91.7% (active) in assay [1]; 98.5% (active) in assay [2]; 94.4% (active) in assay [3]; 97% (active) in assay [4]; 98% (active) in assay [5]; 94.5% (active) in assay [6].

On to `c1cc2[se][se]c3c4cccc5[se][se]c(c(c1)c23)c54`, for which the growth inhibition in assay [1] was 1.05%; in assay [2], -8.7%; in assay [3], -26.8%; in assay [4], -3.95%; in assay [5], -1.8%; in assay [6], -31.1%.

For the compound `CC1OCN2CCCCC12` (stereo unspecified), the growth inhibition in assay [1] was -25.9%; in assay [2], -12.7%; in assay [3] it was -33.4%; in assay [4], -7.85%; in assay [5], -25.1%; in assay [6] it was -27.1%.

As for `CC(NC1=NCCO1)c1ccsc1` (stereo unspecified), the growth inhibition is 21.9% in assay [1]; 12.6% in assay [2]; 3.5% in assay [3]; 14.8% in assay [4]; 3.75% in assay [5]; -24.1% in assay [6].

In the case of `Cc1cc(S(=O)(=O)F)ccc1NC(=O)NCc1ccc([N+](=O)[O-])cc1`, the growth inhibition in assay [1] was 2.75%; in assay [2], 15.7%; in assay [3], 24.1%; in assay [4] it was -1.95%; in assay [5] it was 18.1%; in assay [6], 10.1%.

For `Cc1ccc(P(=O)(O)O)cc1`, the growth inhibition is -10.9% in assay [1]; -15.9% in assay [2]; 12.1% in assay [3]; 2.6% in assay [4]; -2.2% in assay [5]; -14.8% in assay [6].

Regarding `Fc1ccccc1N=C=S`, the growth inhibition in assay [1] is 4.55%; in assay [2] it was -12%; in assay [3], 5.65%; in assay [4], 18.1%; in assay [5], 14.6%; in assay [6], 2.75%.

In the case of `COc1ccc(OC)c(CCc2cc(OC)ccc2OC)c1`, the growth inhibition in assay [1] is -7.85%; in assay [2], -13.2%; in assay [3], -9.95%; in assay [4] it was -40.1%; in assay [5], 13.2%; in assay [6], -28%.
